VHR inh abs: VHR1 phosphatase inhibitors, primary screen, biochemical, absorbance, uHTS. hit rate 0.52% among 290,000. recombinant VHR phosphatase, pNPP absorbance. inhibition, % at 13.3 µM. AID 1654, 2009. Dual specificity protein phosphatase 3 (Homo sapiens), P51452; in the data active means inhibition above about 50%
BoNT A protease: BoNT/A light chain protease inhibitors, primary screen, biochemical, flow cytometry, MLPCN library | multiplex microsphere protease substrate cleavage | inhibition, % at 10 µM | Botulinum neurotoxin type A light chain protease (Clostridium botulinum A str. ATCC 3502) | hit rate 0.17% among 360,000 | AID 588499, 2011; further: plate controls were buffer without enzyme for full effect and enzyme alone for no effect
3CLpro inhibitor: SARS-CoV 3CLpro protease inhibitors, primary screen, biochemical, quenched FRET. Replicase polyprotein 1ab (Severe acute respiratory syndrome coronavirus), P0C6X7. recombinant SARS-CoV 3CLpro, quenched FRET peptide cleavage. inhibition, % at 6 µM. hit rate 0.14% among 290,000; in the data active means inhibition above about 12%
Anthrax LF prot: Bacillus anthracis LF protease inhibitors, primary screen, biochemical, multiplex microsphere, MLPCN library; AID 588501, 2011; inhibition, % at 10 µM; Lethal factor (Bacillus anthracis), P15917; hit rate 0.12% among 360,000; multiplex microsphere protease cleavage assay; further: plate controls were buffer without enzyme for full effect and enzyme alone for no effect
BoNT F protease: BoNT/F light chain protease inhibitors, primary screen, biochemical, flow cytometry, MLPCN library; hit rate 0.22% among 360,000; Multiplex microsphere protease cleavage assay; inhibition, % at 10 µM; AID 588497, 2011; in the data active means inhibition above about 35%, passing the limit was not always enough; further: plate controls were buffer without enzyme for full effect and enzyme alone for no effect
Bead autofluor: compound fluorescence in toxin protease inhibitor counterscreen | compound autofluorescence counterscreen, microsphere flow cytometry; stronger effect = higher value | fluorescence intensity (no concentration beside the values) | AID 624483 | hit rate 3.1% among 360,000; in the data active means fluorescence intensity above about 16000
Starred values were filed as active, the others as inactive; ! = not confirmed by another sample. Hits are enriched below; roughly 3.9% of the tested compounds scored in any of these assays. Unless noted, no stated cut-off is given here; in the data, active means inhibition above about 30%; inconclusive means no clear call, values can overlap the other calls; inactive means below that.

What do the screens show for `Cn1c(CS(=O)Cc2c(Cl)cccc2Cl)nnc1SCc1c(Cl)cccc1Cl` (stereo not drawn)?
VHR inh abs: -9; BoNT A protease: -1; 3CLpro inhibitor: -5; Anthrax LF prot: -2; BoNT F protease: -1; Bead autofluor: 16613*

What do the screens show for `Cc1ccc(NC(=O)COc2ccc(Br)cc2CO)cc1`?
VHR inh abs: 28; BoNT A protease: -5; 3CLpro inhibitor: -4; Anthrax LF prot: -1; BoNT F protease: -8; Bead autofluor: 22055*

How did Cc1cccc(NC(=O)c2cccc(N3C(=O)C4C5CCC(C5)C4C3=O)c2)c1C (stereo not drawn) do in these assays?
VHR inh abs: 24; BoNT A protease: inconclusive; 3CLpro inhibitor: -2; Anthrax LF prot: -9; BoNT F protease: 8; Bead autofluor: 18603*

What do the screens show for `O=S(=O)(NCC1CCCO1)c1ccc(Cl)c(C(F)(F)F)c1` (stereo not drawn)?
VHR inh abs: 22; BoNT A protease: inconclusive; 3CLpro inhibitor: 2; Anthrax LF prot: -1; BoNT F protease: 4; Bead autofluor: 21968*

Results for CCC(C)NC(=O)CCC(=O)Nc1ccc2nc(N3CCOCC3)cc(C)c2c1 (stereo not drawn) ?
VHR inh abs: 2; BoNT A protease: 1; 3CLpro inhibitor: -3; Anthrax LF prot: -2; BoNT F protease: 6; Bead autofluor: 2804

How did CC(=O)NC12CC3CC(C)(C1)CC(NC(C)=O)(C3)C2 do in these assays?
VHR inh abs: -5; BoNT A protease: inconclusive; 3CLpro inhibitor: 0; Anthrax LF prot: -2; BoNT F protease: 4; Bead autofluor: 23165*

Results for COc1ccc(Oc2ccc(-c3ccn[nH]3)cc2)cc1 ?
VHR inh abs: 35; BoNT A protease: -1; 3CLpro inhibitor: 8; Anthrax LF prot: -8; BoNT F protease: inconclusive; Bead autofluor: 4204

What do the screens show for `COC(=O)c1cc(C(=O)c2ccc(Cl)cc2Cl)cn1C`?
VHR inh abs: 16; BoNT A protease: inconclusive; 3CLpro inhibitor: -1; Anthrax LF prot: -2; BoNT F protease: 0; Bead autofluor: 21700*

Results for CCc1ccccc1N(CC(=O)NCc1ccc(OC)cc1)C(=O)CCC(=O)Nc1ccccn1 ?
VHR inh abs: 20; BoNT A protease: -2; 3CLpro inhibitor: -2; Anthrax LF prot: 4; BoNT F protease: -3; Bead autofluor: 5288

Results for O=C(c1cc(-c2ccccc2)nc2ccccc12)N1CCN(c2ccccn2)CC1 ?
VHR inh abs: 17; BoNT A protease: -1; 3CLpro inhibitor: -3; Anthrax LF prot: 2; BoNT F protease: 4; Bead autofluor: 3601

How did Cc1cc(=O)[nH]c2c1c(C)nn2C1CCCC1 do in these assays?
VHR inh abs: 11; BoNT A protease: 5; 3CLpro inhibitor: -1; Anthrax LF prot: -8; BoNT F protease: 5; Bead autofluor: 18691*

How did Cc1cc(C(=O)Nc2sc3c(c2C#N)CCC(C)C3)cs1 (stereo not drawn) do in these assays?
VHR inh abs: 5; BoNT A protease: -2; 3CLpro inhibitor: 8; Anthrax LF prot: -2; BoNT F protease: -2; Bead autofluor: 17096*

How did Cc1cc2cc(CN3C(=O)c4ccccc4C3=O)ccc2n1C do in these assays?
VHR inh abs: 0; BoNT A protease: 88*; 3CLpro inhibitor: 3; Anthrax LF prot: 13; BoNT F protease: -57; Bead autofluor: 2185

How did COc1ccc(CCNC(=O)C2CCCN(Cc3nc(-c4ccccc4C)oc3C)C2)cc1OC (stereo not drawn) do in these assays?
VHR inh abs: 29; BoNT A protease: inconclusive; 3CLpro inhibitor: -5; Anthrax LF prot: -1; BoNT F protease: -7; Bead autofluor: 21174*

How did Cc1cccc(OCc2nnc(SCC(=O)N(C)C3CCCCC3)o2)c1 do in these assays?
BoNT A protease: 0; Anthrax LF prot: -5; BoNT F protease: -12; Bead autofluor: 6296

Results for COc1cc2nc(NC(=O)c3ccccc3)[nH]c(=O)c2cc1OC ?
VHR inh abs: -22; BoNT A protease: -1; 3CLpro inhibitor: -2; Anthrax LF prot: 2; BoNT F protease: -10; Bead autofluor: 4386
